71 molecules from PubChem BioAssay can be followed below.

The target of assay [1] is Nuclear receptor coactivator 3 (Homo sapiens) (UniProt Q9Y6Q9). As to the kind of experiment: NCOA3 GAL4-fusion reporter inhibition – cell-based, luminescence, quadruplicate, confirmation (AID 588792;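 active = mean inhibition over 43.08%, the solvent-only control mean plus 3 SD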;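 note: 0% = DMSO treated cells and 100% = gossypol at 36 µM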). The note with it: HEK293 GAL4-SRC3 luciferase reporter, at 3.6 µM, active compounds read high.
Chain of Nuclear receptor coactivator 3 (Homo sapiens) (Q9Y6Q9 whole entry, looked up, the tested form may be a part): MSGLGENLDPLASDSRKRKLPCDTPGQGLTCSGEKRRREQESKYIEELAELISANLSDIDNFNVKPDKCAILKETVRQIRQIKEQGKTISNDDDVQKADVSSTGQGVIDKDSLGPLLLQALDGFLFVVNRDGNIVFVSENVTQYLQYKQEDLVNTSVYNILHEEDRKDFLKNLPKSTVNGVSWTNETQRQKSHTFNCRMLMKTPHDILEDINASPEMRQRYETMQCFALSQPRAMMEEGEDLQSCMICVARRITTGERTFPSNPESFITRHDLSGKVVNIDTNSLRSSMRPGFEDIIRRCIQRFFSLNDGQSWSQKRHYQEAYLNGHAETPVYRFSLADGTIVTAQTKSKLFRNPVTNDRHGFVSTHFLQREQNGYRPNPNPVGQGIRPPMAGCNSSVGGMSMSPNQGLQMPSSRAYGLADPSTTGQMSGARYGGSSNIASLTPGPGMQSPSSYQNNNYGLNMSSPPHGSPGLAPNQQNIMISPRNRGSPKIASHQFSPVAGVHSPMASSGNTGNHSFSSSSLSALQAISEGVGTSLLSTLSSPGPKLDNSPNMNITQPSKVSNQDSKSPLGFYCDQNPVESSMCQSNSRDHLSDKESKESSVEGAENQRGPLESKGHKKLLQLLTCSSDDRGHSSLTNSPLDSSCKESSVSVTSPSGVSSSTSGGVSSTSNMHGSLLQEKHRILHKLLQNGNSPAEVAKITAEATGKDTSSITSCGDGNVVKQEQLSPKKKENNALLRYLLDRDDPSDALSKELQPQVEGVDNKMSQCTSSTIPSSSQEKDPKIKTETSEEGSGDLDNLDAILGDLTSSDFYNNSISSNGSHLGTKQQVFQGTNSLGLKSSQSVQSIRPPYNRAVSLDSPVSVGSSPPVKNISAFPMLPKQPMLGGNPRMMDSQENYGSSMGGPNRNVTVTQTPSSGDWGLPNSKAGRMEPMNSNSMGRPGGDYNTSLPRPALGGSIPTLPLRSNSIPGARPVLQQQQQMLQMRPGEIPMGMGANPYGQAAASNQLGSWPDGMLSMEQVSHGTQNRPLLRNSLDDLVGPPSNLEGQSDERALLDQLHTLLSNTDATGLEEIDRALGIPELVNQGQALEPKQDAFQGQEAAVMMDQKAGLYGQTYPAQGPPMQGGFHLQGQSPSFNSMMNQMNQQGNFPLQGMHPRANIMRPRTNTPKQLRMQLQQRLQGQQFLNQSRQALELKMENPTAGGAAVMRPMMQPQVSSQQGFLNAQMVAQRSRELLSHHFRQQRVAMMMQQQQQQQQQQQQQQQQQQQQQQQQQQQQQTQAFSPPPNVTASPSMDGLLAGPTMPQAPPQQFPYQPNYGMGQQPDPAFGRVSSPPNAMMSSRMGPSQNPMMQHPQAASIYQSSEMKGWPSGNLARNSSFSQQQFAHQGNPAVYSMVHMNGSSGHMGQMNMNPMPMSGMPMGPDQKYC
In assay [2] the test system is transactivating tegument protein VP16 (Human herpesvirus 1), Gal4-VP16 luciferase reporter. As to the kind of experiment: repression of VP16-driven luciferase reporter – cell-based, luminescence, high throughput, counter-screen for SRC3 inhibitor project (AID 588794). The note with it: mammalian cells, at 3.6 µM, active compounds read high.

A number with no mark means an inactive call. Calls of active or inactive are those of the source. Cut-off read from the data, not from the text of the source, unless noted: active = inhibition above about 30%; inactive = the rest.

With `CC(Oc1ccc(Cl)cc1)C(=O)NCCN1C(=O)S/C(=C\c2cccnc2)C1=O` (configuration not stated), the inhibition in assay [1] is 4.29%; in assay [2], -2.64%.
The corresponding values for `Cn1c(SCC(=O)Nc2ccc(Cl)cc2)nc(O)cc1=O` are -1.75% and -9.43%.
On to `[O-]C(=C(C(=S)Nc1cccc2ccccc12)[n+]1ccccc1)c1ccc2c(c1)OCCO2`, for which the inhibition in assay [1] is 3.21%; in assay [2] it was -0.81%.
On to `COc1ccc(-c2cc(C(=O)NNC(=S)NC(=O)c3c(-c4ccccc4)noc3C)[nH]n2)cc1`, for which the inhibition in assay [1] was 6.16%; in assay [2] it was -3.86%.
The corresponding values for `COc1cccc(N2CCN(CC(=O)Nc3ccccc3C(=O)NCc3ccccc3)CC2)c1` are -32.3% and 7.53%.
Take `COc1cccc(-c2c(C(=O)N/N=C/c3ccncc3)nnn2-c2nonc2N)c1`: the inhibition in assay [1] was 3.64%; in assay [2], 12.9%.
Turning to `COC(=O)c1cc(S(=O)(=O)NCCc2ccc(Cl)cc2)c[nH]1`, the inhibition in assay [1] was 29.2%; in assay [2], 18.4%.
Take `CN1C(=O)C2(C(C#N)=C(N)N(c3cc(Cl)cc(Cl)c3)C3=C2C(=O)CCC3)c2ccccc21` (configuration not stated): the inhibition in assay [1] was 30.9%; in assay [2], 27.9%.
For `O=C(CCl)Nc1cccc(-c2cnc3ccccc3n2)c1`, the inhibition is 33.5% in assay [1] and 13.8% in assay [2].
Turning to `S=C(N/N=C/c1ccc2ncccc2c1)Nc1cccnc1`, the inhibition in assay [1] was -1.24%; in assay [2], -17.5%.
Take `COc1ccccc1C(=O)OCC(=O)c1ccc(CNC(C)=O)s1`: the inhibition in assay [1] was 10.4%; in assay [2] it was -0.94%.
Take `CCOC(=O)c1cnc(SC2CC(=O)N(c3cccc(OC)c3)C2=O)nc1N` (configuration not stated): the inhibition was 9.15% in assay [1] and 6.73% in assay [2].
The matching figures for `CC(C)OP(=O)(OC(C)C)/C(C=O)=N\Nc1ccc([N+](=O)[O-])cc1`: 7.9% and 2.13%.
`COC(=O)c1ccc2c(c1)C(C)(C)C(/C=C/c1ccc(O)cc1)=[N+]2C`: the values for the inhibition in assay [1] and in assay [2] were 66.6% (active) and 52.8% (active), respectively.
The matching figures for `CCc1ccc(NC(=O)c2cnc(N3CCN(c4ccccn4)CC3)c3ccccc23)cc1`: 18.1% and 42% (active).
Turning to `CCOC(=O)c1ccc2nc(Nc3nc4ccc(F)cc4s3)sc2c1`, the inhibition in assay [1] is 15.2%; in assay [2] it was 3.4%.
The matching figures for `CCOc1ccccc1/C=C/c1onc(C)c1S(=O)(=O)N1CCC(C(=O)N(CC)CC)CC1`: 5.63% and 3.37%.
The corresponding values for `CCCCCCCNC(=O)C1(CC2CC(c3ccc(Cl)cc3)=NO2)CCN(C(=O)c2cc(OCC)c(OCC)c(OCC)c2)CC1` (configuration not stated) are 20.9% and 0.73%.
The matching figures for `O=C1C=CC(=O)N1CCNc1ncc(C(F)(F)F)cc1Cl`: 7.05% and -14.1%.
Turning to `CC(=O)c1c(C)[nH]c(C(=O)Nc2ccc(Cl)c(S(=O)(=O)N3CCOCC3)c2)c1C`, the inhibition in assay [1] is 18.6%; in assay [2], -16.6%.
The corresponding values for `Cc1cc(C(F)(F)F)c(C#N)c(SCC(=O)Nc2nc3ccccc3s2)n1` are 49.7% (active) and 37.2% (active).
For the molecule `O=C(Cc1ccccc1)Nc1cc(Cl)ccc1Sc1ccccc1`, the inhibition in assay [1] is 2.36%; in assay [2] it was 5.41%.
As for `CCC(C)(C(=O)NC1CCCC1)N(C(=O)CNC(C)=O)c1ccc(C)cc1` (configuration not stated), the results for the inhibition in assay [1] and in assay [2] were 0.65% and -7.27%, respectively.
As to `Cc1ccc(OCC(O)CN2CCN(CC(O)COC(C)C)CC2)c(C(C)(C)C)c1` (configuration not stated), the inhibition is 8.73% in assay [1] and 13.2% in assay [2].
Regarding `CC(=O)c1c(C)n(-c2ccc(Br)cc2)c2ccc(O)cc12`, the inhibition in assay [1] was 53.3% (active); in assay [2], 30.8% (active).
For `Cc1ccc(C(=O)C[n+]2cc(-c3ccccc3)n3c2CCCCC3)cc1`, the values for the inhibition in assay [1] and in assay [2] were 6.68% and 22.9%, respectively.
The matching figures for `CC(=O)c1c(C)[nH]c(C(=O)OCC(=O)Nc2c(C)cccc2C)c1C`: 16.8% and 13.5%.
`CCOC(=O)c1c(C)[nH]c(C)c1C(=O)COC(=O)/C=C/c1cccc(Cl)c1`: the inhibition was -3.47% in assay [1] and -1.23% in assay [2].
Take `CC(=O)c1cccc(NC(=O)Nc2ccc3c(c2)N(C)C(=O)CS3)c1`: the inhibition was 32.7% in assay [1] and 3.54% in assay [2].
In the case of `O=C(Cc1ccccc1)N/N=C/c1cc(Br)cc(Cl)c1O`, the inhibition in assay [1] was 19.8%; in assay [2], 16.4%.
Consider `CCOc1ccc(OCC)c(NC(=O)CN(C)S(=O)(=O)c2cccc3nsnc23)c1`, for which the inhibition was 1.36% in assay [1] and 0.62% in assay [2].
The corresponding values for `CCOC(=O)c1c(-c2ccccc2)nnn1-c1nc(OCC)nc(N2CCCCC2)n1` are -15.5% and 0.51%.
As for `O=C(COc1ccc(Cl)cc1)NCc1nnc(SCC(=O)NC2CCCCC2)o1`, the inhibition is 3.51% in assay [1] and 3.49% in assay [2].
As for `Cc1ccc(-c2cn(-c3ccc(OC(F)F)cc3)c3[n+]2CCCCC3)cc1`, the inhibition in assay [1] was 3.74%; in assay [2], 23%.
As to `COc1ccc(S(=O)(=O)NCc2ccncc2)cc1NC(=O)c1ccc(Cl)cc1`, the inhibition in assay [1] is 14.2%; in assay [2], 4.55%.
With `Clc1ccc2nnnc(-c3ccccc3)c2c1`, the inhibition in assay [1] is 65.8% (active); in assay [2], 68% (active).
`CCCCNC1C(CC)C(CCC)C(C#N)(C#N)C1(C#N)C#N` (configuration not stated): the inhibition in assay [1] is 3.79%; in assay [2] it was 20%.
Take `Cc1ccc(N=Nc2ccc3ccccc3c2O)cc1`: the results for the inhibition in assay [1] and in assay [2] were 30.8% and 17.5%, respectively.
In the case of `COc1ccc(N/N=C(/N=Nc2nc(C)cc(=O)[nH]2)c2ccccc2)cc1`, the inhibition in assay [1] was 46.6% (active); in assay [2], 30.7% (active).
Turning to `CCOC(=O)/C(C#N)=C/c1cc(C)n(-c2ccccc2)c1C`, the inhibition in assay [1] is 18.5%; in assay [2], 18.2%.
The matching figures for `O=C(NCc1cccs1)C1CCCN(C(=O)Nc2ccc(F)cc2)C1` (configuration not stated): -1.07% and 5.59%.
As to `CC1Cc2cc(-c3csc(NC(=O)Cc4ccccc4)n3)ccc2N1S(C)(=O)=O` (configuration not stated), the values for the inhibition in assay [1] and in assay [2] were 23.8% and 24.3%, respectively.
`CN(Cc1cccc(F)c1)C(=O)C1CC(=O)N(Cc2ccco2)C1` (configuration not stated): the inhibition in assay [1] was -0.39%; in assay [2] it was -6.54%.
The matching figures for `COc1ccc(CCNC(=O)COC(=O)Cc2cccc3ccccc23)cc1`: -2.4% and -9.98%.
The matching figures for `O=[N+]([O-])c1ccc(N=Nc2c(Cl)cc(O)cc2Cl)cc1`: 13.9% and 66% (active).
Turning to `Cn1nc(C(F)(F)F)cc1C(=O)Nc1ccc(Cl)cc1`, the values for the inhibition in assay [1] and in assay [2] were 4.63% and 8.1%, respectively.
On to `COc1ccc(CCNC(=O)C2CCCN(S(C)(=O)=O)C2)cc1OC` (configuration not stated), for which the inhibition in assay [1] is -14%; in assay [2] it was -3.27%.
`COc1cc(NC(=O)c2cc3ccccc3cc2OC)ccc1NC(=O)c1cccs1`: the inhibition in assay [1] was 4.37%; in assay [2], -1%.
For the molecule `CCOc1ccc(N2C(=O)C(CC(=O)Nc3ccccc3)N(Cc3ccccn3)C2=S)cc1` (configuration not stated), the figures for the inhibition in assay [1] and in assay [2] were 9.7% and 12.2%, respectively.
The corresponding values for `Cc1cccc(OCC(O)Cn2c(=N)n(CCN3CCCCC3)c3ccccc32)c1` (configuration not stated) are 2.86% and 20.6%.
In the case of `COc1ccc(Cl)cc1C(=O)Nn1c(-c2cccs2)nc2ccccc2c1=O`, the inhibition is 25.5% in assay [1] and 22.1% in assay [2].
With `O=C1N=c2ccccc2=C1c1sc(=O)[nH]c1O`, the inhibition is -3.29% in assay [1] and 2.71% in assay [2].
With `c1csc(Cc2nn3c(-c4ccncc4)nnc3s2)c1`, the values for the inhibition in assay [1] and in assay [2] were 29.8% and 20.8%, respectively.
Turning to `CCCCC(=O)NC(c1ccco1)c1cc(Cl)c2cccnc2c1O` (configuration not stated), the figures for the inhibition in assay [1] and in assay [2] were 16.4% and 10.6%, respectively.
For `CCCC(=O)NC(NC(=S)Nc1ccc(N=Nc2ccccc2)cc1)C(Cl)(Cl)Cl` (configuration not stated), the values for the inhibition in assay [1] and in assay [2] were 3.89% and 18.1%, respectively.
For the molecule `CC/C(C)=N/Nc1cccc([N+](=O)[O-])c1`, the inhibition was 2.68% in assay [1] and 18% in assay [2].
With `CCCCCc1ccc(OCCOCCn2c[n+](C)c3ccccc32)c(CCCCC)c1`, the inhibition in assay [1] is 25.3%; in assay [2] it was 36.4% (active).
In the case of `COc1ccc(Cl)cc1NC(=O)CN(C)CC(=O)Nc1c(C)n(C)n(-c2ccccc2)c1=O`, the results for the inhibition in assay [1] and in assay [2] were 14.8% and 4.85%, respectively.
The matching figures for `COc1cccc(CNC(=O)c2cc3c(c(-c4cccc(-c5cccc(C#N)c5)c4)n2)[C@H](CCO)N(S(=O)C(C)(C)C)C3)c1` (some centres not stated): -23% and 0.36%.
With `CCCN1CCN(C2CCCCC2NS(=O)(=O)c2ccccc2)CC1` (configuration not stated), the inhibition is -7.15% in assay [1] and -2.22% in assay [2].
The corresponding values for `Fc1ccc(-c2noc(C3CCN(Cc4cccnc4)CC3)n2)cc1` are -4.45% and 6.14%.
The matching figures for `NC(=S)N/N=C\c1c(OCc2ccccc2Cl)ccc2ccccc12`: 18.1% and 27.6%.
As to `Cc1nnnn1/C(=C\c1ccccc1)C(=O)OCC(=O)Nc1cccc(S(=O)(=O)N(C)C)c1`, the inhibition in assay [1] is -9.38%; in assay [2] it was 13.2%.
On to `CC1CCc2c(sc(NC(=O)c3ccco3)c2C(=O)O)C1` (configuration not stated), for which the inhibition in assay [1] is 18.1%; in assay [2], 36.3% (active).
Turning to `Oc1c(CN2CCCCC2)cc(COCc2ccccc2)c2cccnc12`, the inhibition was 75.2% (active) in assay [1] and 66.7% (active) in assay [2].
For `C=CCc1cccc(/C=N/NC(=O)CCC(=O)Nc2ccc(F)cc2)c1O`, the inhibition was 26.2% in assay [1] and 21.1% in assay [2].
The corresponding values for `Cc1ccc(S(=O)(=O)Nc2ccc3c(c2)OCCO3)cc1C` are 24.1% and -2.28%.
Consider `Cc1ccc(-c2csc(NC(=O)c3cccc(C)c3)c2C(=O)O)cc1`, for which the inhibition is -6.27% in assay [1] and 0.42% in assay [2].
For the molecule `Fc1ccccc1-c1csc(=Nc2cccnc2)n1CCCn1ccnc1`, the results for the inhibition in assay [1] and in assay [2] were 37.4% and 25.1%, respectively.
For the molecule `CN1OC[C@@H]2CN(C(=O)c3ccc(-c4ccccc4)cc3)[C@H](c3ccc(-c4cccc(F)c4)cc3)C[C@@H]21`, the inhibition in assay [1] was -6.51%; in assay [2], 18.4%.
On to `CCN(CC(=O)Nc1ccccc1C(F)(F)F)C(=O)c1ccc(N2C(=O)CCC2=O)cc1`, for which the inhibition in assay [1] was -1.4%; in assay [2] it was 2.68%.

What is called inhibition is the drop in the measured response relative to a control, in per cent.
